Only a sample is shown.
LmPK activator – boosts Leishmania mexicana pyruvate kinase activity. purified LmPK, Kinase-Glo ATP luminescence, 1 h. activity change, negative = inhibition, % at 57.5 µM. Q27686. 290,000 tested, under 10 active; calls by dose curve
Target sequence (Q27686 whole entry, looked up): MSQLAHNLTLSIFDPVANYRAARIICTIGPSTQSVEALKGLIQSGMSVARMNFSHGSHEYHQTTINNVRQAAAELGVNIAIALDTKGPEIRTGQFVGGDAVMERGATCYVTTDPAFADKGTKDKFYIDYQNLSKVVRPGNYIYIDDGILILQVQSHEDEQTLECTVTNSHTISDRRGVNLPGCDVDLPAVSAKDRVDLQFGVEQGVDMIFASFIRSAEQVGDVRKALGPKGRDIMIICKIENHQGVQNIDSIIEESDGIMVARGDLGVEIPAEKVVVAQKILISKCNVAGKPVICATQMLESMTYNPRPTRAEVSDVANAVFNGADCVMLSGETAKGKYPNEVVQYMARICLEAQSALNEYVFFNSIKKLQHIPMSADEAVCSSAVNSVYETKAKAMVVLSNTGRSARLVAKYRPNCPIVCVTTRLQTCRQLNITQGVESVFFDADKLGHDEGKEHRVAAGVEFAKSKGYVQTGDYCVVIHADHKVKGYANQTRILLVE
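Purified L. mexicana pyruvate kinase (0.1 nM) with 0.5 mM PEP and 0.1 mM ADP in pH 7.2 imidazole buffer, 1 h at RT. ATP formed measured by Kinase-Glo luminescence; normalized to uninhibited and no-enzyme wells.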
* hit, by the source's call.

SMILES	LmPK activator
COc1cc(N2C(=O)C=CC2=O)c(OC)cc1Cl	-61
Clc1ccccc1N/N=C/c1ccc2c(c1)OCO2	-39
COc1ccc(N=Nc2n(C)c3ccccc3[n+]2C)cc1	-103
FC(F)(F)c1ccc(Cl)c(-n2c(-c3cc(C4CC4)[nH]n3)n[nH]c2=S)c1	-56
O=C(/C=C/Nc1ccc(Oc2ccccc2)cc1)c1ccco1	-115
CC(=O)c1ccc(-n2c(-c3cc(-c4ccsc4)n[nH]3)n[nH]c2=S)cc1	-68
CCCCC(CC(O)COCCC)c1n[nH]c(=S)n1-c1ccccc1 (stereo unspecified)	-46
CC1=CCC(COC(=O)Nc2ccccc2)CC1 (stereo unspecified)	-33
Cc1ccc(CCC(=O)Nc2ccccc2F)s1	-51
CCN(C(=O)COC(=O)c1cccnc1Nc1ccccc1F)C1CCS(=O)(=O)C1 (stereo unspecified)	-53
C=CCn1c(-c2sc3nc(C)cc(C)c3c2N)n[nH]c1=S	-50
CC(=O)N/C(=C\c1ccccc1)C(=O)OCc1cc(C)ccc1C	1
CC12CCC(=O)N1C(C(=O)Nc1nnc(SCc3ccccc3F)s1)CS2 (stereo unspecified)	-37
CC1=C(C#N)C(=O)N(C2CCS(=O)(=O)C2)C(=O)/C1=C\c1ccco1 (stereo unspecified)	-31
Cc1ccc(-n2c(CCc3ccccc3)n[nH]c2=S)cc1C	-82
CCn1cc(C(=O)O)c(=O)c2cnc(N3CCN(C(=S)NC(=O)c4ccc(Cl)cc4)CC3)nc21	-65
Oc1ccccc1-c1n[nH]c(=S)n1Cc1ccco1	-56
O=[N+]([O-])c1cccc(-c2n[nH]c(=S)n2Cc2ccccc2)c1	-38
C=CCn1c(-c2ccc3ncccc3c2)n[nH]c1=S	-43
O=[N+]([O-])c1cnc2nc(-c3ccncc3)nn2c1O	-81
CN(Cc1ccon1)Cc1cn(C)nc1-c1cccc(Cl)c1	-110
CCOC(=O)C1=C(C)C/C(=N\NC(=O)c2ccccc2O)CC1	-58
CCc1ccc(N2C(=O)c3sc4nnc(-c5ccccc5)c(=O)n4c3C2=O)cc1	-32
CN(C)c1ccc(-c2nc3ccccc3c(=O)[nH]2)cc1	-48
O=C(O)c1ccc2c3n(nc2c1)-c1ccc(Cl)cc1CO3	-35
SMILES	LmPK activator
CCCc1ccc(C(=O)/C=C/N(C)C)cc1	-34
Cc1ccccc1-c1nnc(-c2cccs2)o1	-34
S=c1[nH]nc(-c2ccco2)n1C1CCCCC1	-68
COc1ccc(/C=N/NC(=O)c2ccc[nH]2)cc1	-35
S=c1[nH]nc([C@@H]2C[C@H]2c2ccccc2)n1-c1ccccc1Cl	-68
Cc1nc(-c2ccc(NC(=O)c3ccc(Br)o3)cc2)cs1	-30
COc1ccc(OC)c(-n2c(Cn3c(-c4ccccn4)nc4ccccc43)n[nH]c2=S)c1	-53
Cc1cccc2c1c1ccc3c(c1n2C)C(=O)C=CC3=O	-30
O=S(=O)(Nc1ccc(O)c2ccccc12)c1ccc(Br)cc1	-32
Cc1ccc(NCc2n[nH]c(=S)n2-c2ccccc2)c(C)c1	-38
COc1ccc(Cn2c(=S)[nH]c3ccsc3c2=O)cc1	-44
O=C(Nc1nc2c(F)cc(F)cc2s1)c1ccccn1	-56
COc1cccc(C=Nc2cccc3c(=O)[nH][nH]c(=O)c23)c1O	-50
CC(C1CC2CCC1C2)n1c(-c2ccco2)n[nH]c1=S (stereo unspecified)	-78
O=C1N=c2ccc([N+](=O)[O-])cc2=C1c1sc(=O)[nH]c1O	-32
CCOC(=O)C(=O)Nc1cc(C)on1	-66
CN(C(=O)c1cccc(Nc2ccc(-c3ccc4c(c3)OCCO4)nn2)c1)C1CCCCC1	-41
N/C(=N\OC(=O)c1ccc(Br)o1)c1ccccn1	-106
Cn1cccc1C(=O)NC(=O)COC(=O)C12CC3CC(CC(O)(C3)C1)C2	-37
CCOc1ccc(NC(=O)Nc2ccccc2SC)cc1	-87
CCC(=O)NC1=C(Cl)C(=O)C(NC(=O)CC)=C(Cl)C1=O	-47
O=c1c2ccccc2cnn1Cc1n[nH]c(=S)n1-c1ccccc1Cl	-43
c1ccc(-c2cn3c(n2)-c2ccccc2C3)cc1	-93
CCOc1ccc(NC(=O)Nc2cccnc2)cc1	-85
Clc1ccc(-c2cn3c(n2)-c2ccccc2C3)cc1Cl	-63
SMILES	LmPK activator
Cc1ccc(C)c2nc3sc(C(=O)O)cc3cc12	-46
Cc1nc(-c2ccc([N+](=O)[O-])cc2)sc1C(=O)O	-68
CCOc1ccc(N=Nc2c(N)[nH][nH]c2=O)cc1	-46
CCOc1ccc(-c2cn3ccccc3n2)cc1	-86
COc1cccc(CSc2nc3ccncc3[nH]2)c1	-69
Oc1ccc(N2CCN(Cc3nc4ccccc4[nH]3)CC2)cc1	-38
Cc1ccc(C)c(-n2c(-c3csc(C)c3C)n[nH]c2=S)c1	-79
Oc1ccc(O)c2c1C1c3ccccc3C2c2ccccc21	-105
Nc1ncccc1OCc1ccc(Cl)c(Cl)c1	-35
CC(C)c1cc2c(c(O)c1O)[C@@]13CCCC(C)(C)C1CC2OC3=O (stereo partly specified)	-83
CC1C(=O)NN=C1C(=O)N/N=C/c1cccs1 (stereo unspecified)	-49
Oc1c(Br)cc(Br)cc1C=NCc1ccc(F)cc1	-54
Cc1cc(N=Nc2ccc(C)c(N=Nc3cc(C)c(N)cc3N)c2)c(N)cc1N	-71
O=C(Nc1ncccc1O)c1ccc(OCC2CCCO2)cc1 (stereo unspecified)	-38
COCCCn1c(=S)[nH]c2sc3c(c2c1=O)CCCS3	-40
Cc1nonc1C(=O)N/N=C/c1cccc(O)c1	-79

Source: PubChem
